Rpn11 block – Rpn11 (human) deubiquitinase inhibition. O00487. human 26S proteasome, Ub4-pepOG fluorescence polarization; 20S core pre-blocked with epoxomicin. actives 0.59% (n = 360,000). inhibition, % at 20 µM;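 active means inhibition at 20 µM, scaled to each plate's controls, above about 33%, limit read from the data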
CendR NRP1 mod – alters CendR peptide binding to human NRP-1; O14786; FAM-RPARPAR peptide binding to NRP-1, fluorescence polarization; inhibition, % at 25 µM; actives 0.85% (n = 360,000); AID 602438;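 active means inhibition or corrected inhibition above about 18%, plus a signal ratio from 0.5 to 1.5, limit read from the data, passing the limit was not always enough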
TPT1 inh – inhibitors of Candida albicans tRNA 2'-phosphotransferase TPT1; actives 0.81% (n = 300,000); inhibition, % at 5 µM; recombinant caTPT1, FP RNA substrate dephosphorylation;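 active means inhibition above the mean of all tested compounds plus 3 SD, set per screening campaign, cut at about 24% in these data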
PHOSPHO1 block – blocks human PHOSPHO1 phosphatase activity; AID 1565; actives 1.1% (n = 290,000); inhibition, % at 13.3 µM; recombinant PHOSPHO1, absorbance phosphatase assay; Q8TCT1; in the data active means inhibition above about 60%
CTSL1 counter – counter-screen for PFM18AAP inhibitors: inhibitors of F. hepatica cathepsin L1; AID 1906; actives 0.49% (n = 300,000); recombinant F. hepatica cathepsin L1, Z-Leu-Arg-MCA fluorescence; inhibition, % at 5.96 µM;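 active means inhibition above the mean of all tested compounds plus 3 SD, set per screening campaign, cut at about 17% in these data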
HNF4A DNA FP – change in binding of human HNF4 alpha to DNA; activity change, % at 10 µM; HNF4a-FITC DNA binding, fluorescence polarization, 1 h; actives 0.3% (n = 360,000); P41235; in the data active means activity change above about 30%, passing the limit was not always enough
Each line names hits and unclear results; the compound was inactive in the other large screens; ! = repeats disagree. The list is not random: actives were taken first. Their share in the collection is about 3.3%.

Cc1cccc(C)c1NC(=S)N/N=C/c1ccc(OCCC(C)C)cc1	none
O=C(O)CCc1ccccc1OC(=O)c1ccccc1	none
Cc1ccccc1CS(=O)(=O)c1nnc([C@H](CC(C)C)NC(=O)OC(C)(C)C)o1	CTSL1 counter 82.2
Cc1cccc(Cn2c(N(C)Cc3ccccc3)nc3c2c(=O)[nH]c(=O)n3C)c1	CendR NRP1 mod 26
Cc1cnc(CNc2nc3cc(-c4ccccc4C)sc3c(=O)n2C)cn1	CendR NRP1 mod 28.2 (no result: TPT1 inh, PHOSPHO1 block, CTSL1 counter)
O=C(NCc1ccco1)/C(=C/c1ccco1)NC(=O)c1ccco1	CTSL1 counter 19
Cn1c(C(=O)OCC(=O)NCCc2ccccc2)cc2sccc21	none
C[N+]1(CCCCCCC(=O)/C=N/O)CCCCCC1	PHOSPHO1 block 82
CC1=NN(c2ccccc2)C(=O)C1N=Nc1ccc(C)cc1 (centres undefined)	none (no result: Rpn11 block, CendR NRP1 mod, HNF4A DNA FP)
Cc1ccc(/C(N)=N/OC(=O)c2ccc(Cl)cc2Cl)cc1	CendR NRP1 mod 51.7
CCc1ccccc1NC(=O)CCS(=O)(=O)c1ccc(Br)cc1	none
CCN1c2ccccc2-c2nc3ccccc3n2C1c1ccccn1 (centres undefined)	CendR NRP1 mod 39
Cc1cc(NC(=O)c2ccc(Cl)cc2)c(C)cc1O	none
COc1ccc(NC(=O)CCNC(=O)c2ccco2)cc1Cl	none
CCOc1ccc(C2CC(c3ccc(CC)cc3)Nc3nc(N)nn32)cc1 (centres undefined)	none
Cc1nnc(SCc2nc3sc(C(=O)O)c(C)c3c(=O)[nH]2)s1	none
Cc1ccc(S(=O)(=O)CNC(=S)c2cccc(C)c2)cc1	PHOSPHO1 block 90
O=C(NCc1ccccc1F)C1CCCN1C(=O)Nc1ccccc1 (centres undefined)	none
COC(=O)c1ccc(Cn2nnc3c(=O)[nH]c(C4CCCN(S(=O)(=O)c5cccc(Cl)c5)C4)nc32)cc1 (centres undefined)	CendR NRP1 mod 27
COc1ccc(CCNC(=O)COc2ccc(S(=O)(=O)NC3CCCCC3)cc2Cl)cc1	PHOSPHO1 block 63
O=S1(=O)NC2c3ccccc3CC2O1 (centres undefined)	none
COc1ccc(C2/C=C\CN(S(=O)(=O)c3ccc(C)cc3)CC(=O)N2Cc2ccc(F)cc2)cc1 (centres undefined)	none
CS(=O)(=O)NCCCNc1ccc(Cl)cc1[N+](=O)[O-]	none
O=C(c1ccccc1F)N1CCN(Cc2ccccc2F)CC1	CendR NRP1 mod 29.1
O=C1SC(c2ccccc2)=N/C1=C/c1ccco1	PHOSPHO1 block 72.9
CC1CCCC(NC(=O)c2nn(C)c3c2CS(=O)(=O)c2ccccc2-3)C1C (centres undefined)	none
COc1ccc(OCc2nc(N)nc(Nc3cccc(C)c3C)n2)cc1	CendR NRP1 mod 25.9
CC1(C(=O)CSc2nc3ccccc3[nH]2)CCC(=O)O1 (centres undefined)	none
Cc1cc(C)c(S(=O)(=O)c2ccccc2Cl)c(=O)[nH]1	none
O=C(Nc1nnc(-c2ccco2)s1)C1CCCCC1	PHOSPHO1 block 75
CCCc1c(C)nc(N2CCN(c3ccccc3OC)CC2)[nH]c1=O	CendR NRP1 mod 32
Cc1ccccc1S(=O)(=O)Cc1ccc(C(=O)NC2CCCCC2)o1	PHOSPHO1 block 65
CCn1ccc(C(=O)NCCCN2CCCC2=O)n1	PHOSPHO1 block 65
COc1ccc(CNS(=O)(=O)c2ccc(C)cc2)cc1	CendR NRP1 mod 28 (no result: PHOSPHO1 block)
CCCCCCOC(=O)c1ccc(N)cc1	none
N#CC1=C(N)Oc2c(ccc3cccnc23)C1c1ccccc1 (centres undefined)	none
COCCN(C(=O)COC(=O)C1(C)CC1(Cl)Cl)c1c(N)n(Cc2ccccc2)c(=O)[nH]c1=O (centres undefined)	none
O=C(NCc1ccc(Cl)cc1)c1ncn[nH]1	PHOSPHO1 block 73
O=C(Cn1nnc2ccccc21)Nc1ccccc1[N+](=O)[O-]	none
Cc1cc(C(=O)CSc2nnc(N)s2)c(C)n1Cc1ccco1	none
CCOC(=O)CSc1nnc([C@H](Cc2ccccc2)NC(=O)OC(C)(C)C)o1	none
CCN(C[C@H]1N[C@@](CC)(C(=O)OC)[C@H]2C(=O)N(Cc3ccccc3)C(=O)[C@@H]12)S(=O)(=O)c1ccc(OC)cc1	none (no result: TPT1 inh, PHOSPHO1 block, CTSL1 counter)
COc1ccc(CNC(=O)[C@@H]2CC=C[C@@H]3CCN(C4CCCCC4)C(=O)[C@@H]32)cc1	none (no result: PHOSPHO1 block)
CC(=O)c1c(C)oc2ccc(NS(=O)(=O)c3ccc(O)c(C(=O)O)c3)cc12	none
Cc1cccc(NC(=O)CCS(=O)(=O)c2ccc3nc(C)sc3c2)c1	none (no result: TPT1 inh, PHOSPHO1 block, CTSL1 counter)
Cc1cc(OCc2cc(C(=O)N3CCCCCC3)no2)cc(C)c1Cl	none
COc1ccc(CCNC(=O)CS(=O)(=O)c2cn(CC(=O)N(C(C)C)C(C)C)c3ccccc23)cc1OC	CTSL1 counter 17
CCN(CC)C(=O)Cn1cc(S(=O)(=O)CC(=O)NCCc2ccccc2)c2ccccc21	none
CC(=O)C(C(C)=O)C1(O)C(=O)c2ccccc2C1=O	CTSL1 counter 58
O=c1[nH]c(=O)n(-c2cc(Br)c(O)c(Br)c2)cc1Br	CTSL1 counter 33
COc1cccc(C(=O)NCC2CCCN(C(=O)c3ccc(C=O)cc3)C2)c1OC (centres undefined)	none
CCCn1cnc2c1c(=O)n(CCCCC(C)=O)c(=O)n2C	CendR NRP1 mod 31.7 (no result: PHOSPHO1 block)
CCOC(=O)C1(C)/C(=N/Nc2ccc(Cl)cc2)C(=O)C(=O)N1c1ccccc1 (centres undefined)	PHOSPHO1 block 103
Cc1cc(=O)c2ccccc2n1Cc1ccccc1	none
CCCCCCC1(C)NC(=O)N(C(C)C(=O)Nc2ccc(N3CCOCC3)cc2)C1=O (centres undefined)	none (no result: TPT1 inh, PHOSPHO1 block, CTSL1 counter)
COCCN(CCOC)S(=O)(=O)c1ccc(C(=O)Nc2nc(C)c(C(C)=O)s2)cc1	CTSL1 counter 20
NC(=S)N/N=C/c1ccc(-c2ccc(Cl)c(Cl)c2)o1	PHOSPHO1 block 81, CTSL1 counter 23
COc1ccc(CCN(Cc2cccs2)S(=O)(=O)c2ccc(S(=O)(=O)N3CCC(C)CC3)cc2)cc1OC	none
CN(C)N1C(=O)CC(N2CCCCC2)C1=O (centres undefined)	none
CN(C)S(=O)(=O)c1cccc(NC(=O)c2cc(=O)[nH]c(=O)[nH]2)c1	none
CNC(=O)c1nn(-c2ccc(Cl)cc2)ccc1=O	none
Cc1ccc(C(=O)NCCc2nnc3ccc(N4CCCC4)nn23)cc1	none
CCN1CCN(c2ncc(C(=O)N3CCN(c4ccccc4OC)CC3)c3ccccc23)CC1	CendR NRP1 mod 21.6 (no result: TPT1 inh, PHOSPHO1 block, CTSL1 counter)
